Values without a mark were called inactive. The source made the active and inactive calls. The call rests on the fitted dose curve; in most records, active means well fitted curve in the direction sought with a large enough effect in the repeat runs; inconclusive means weak or mixed curves; inactive means flat fitted curve, though single readings scatter.
Assay: qHTS assay to test for compound auto fluorescence at 460 nm (blue) in HEK293 cell free culture (AID 720681)
Conditions: cell-free medium, autofluorescence 405/460 nm (blue); series mostly up to 91.3 µM; fluorescence, % of fluorescent control: at the top concentration
Source text: U.S. Tox21 Program National Center for Advancing Translational Sciences [NCATS] NIH Chemical Genomics Center [NCGC] U.S. Environmental Protection Agency [EPA] National Institutes of Environmental Health Sciences [NIEHS] National Toxicology Program [NTP] U.S. Food and Drug Administration [FDA] Tox21 Assay Overview: Compound auto fluorescence often interferes with screening of the compound library against various biological targets and signaling pathways. Some of these compounds may have fluorophoric properties. Such properties may interfere with the assay outputs resulting in false positives and/or negatives. To decrease such complications and ensure the compound activities are relevant in terms of biological response, the Tox21 10K compound library was screened for auto fluorescence. From the fluorophores used as reporter signals in our screening assays, the auto fluorescence equivalencies of compounds against three fluorophores have been evaluated: Triamterene, Fluorescein and Rose Bengal sodium for blue, green and red fluorescence, respectively. The fluorescence intensities were measured using Excitation/Emission wavelengths at 405/460nm, 485/535nm and 540/590nm for blue, green and red labels, respectively. This assay includes the blue fluorescence data.
Tox21 Assay Protocol Summary: 5 uL of culture medium (DMEM containing 10% FBS) per well was dispensed into black wall/clear bottom 1536-well plates using a Multidrop Combi Dispenser (ThermoFisher Scientific, Waltham, MA). After 23 nL compound or DMSO vehicle was transferred into assay plate by a pintool work station (Kalypsys, San Diego, CA), fluorescence intensities in the assay plates were measured by an Envision (PerkinElmer, Shelton, CT) plate reader using three labels for measuring blue, green and red fluorescence at […] 460, 535 and 590nm respectively.
On the % scale 0 is the no-effect control and ±100 the full control effect.

Row | Structure (SMILES) | fluorescence, % of fluorescent control | Potency
1 | Cc1c([N+](=O)[O-])c(C)c([N+](=O)[O-])c(C(C)(C)C)c1[N+](=O)[O-] | 0.0509% | –
2 | C[C@]12C/C(=C/O)C(=O)C[C@@H]1CC[C@@H]1[C@@H]2CC[C@@]2(C)[C@H]1CC[C@]2(C)O | – | inactive
3 | N#Cc1c[nH]cc1-c1cccc2c1OC(F)(F)O2 | -0.0361% | –
4 | CCCCC/C=C\C/C=C\C/C=C\C/C=C\CCCC(=O)NCC(=O)O | -0.0427% [at 3.72 µM] | –
5 | O=[N+]([O-])c1cccc2cccc([N+](=O)[O-])c12 | -0.153% | –
6 | S=C=Nc1ccccc1 | 0.0714% [at 95.7 µM] | –
7 | COc1ccc2[nH]cc(CCN(C(C)C)C(C)C)c2c1 | -0.0848% [at 95.7 µM] | –
8 | CCO/N=C(\CC)C1=C(O)CC(c2c(C)cc(C)cc2C)CC1=O (stereo not given) | 0.268% | –
9 | O=C(NC(=O)c1c(F)cccc1F)Nc1ccc(Oc2ccc(C(F)(F)F)cc2Cl)cc1F | 0.267% | –
10 | [O-][Cl+3]([O-])([O-])O | 0.0566% [at 95.7 µM] | –
11 | c1ccc(Nc2ccc(Nc3ccccc3)cc2)cc1 | 0.0539% | –
12 | CC1=C2C[C@H]3[C@@H](CC=C4C[C@@H](O)CC[C@@]43C)[C@@H]2CC[C@]12O[C@@H]1C[C@H](C)CN[C@H]1[C@H]2C | 0.0033% [at 46 µM] | –
13 | c1cc[n+]2c(c1)-c1cccc[n+]1CC2 | 0.481% [at 46 µM] | –
14 | O=C(O)CCCCCCNC1c2ccccc2CCc2ccccc21 | -0.0174% [at 46 µM] | –
15 | O.O.O.O=C([O-])[C@H]([O-])[C@@H]([O-])C(=O)[O-].O=C([O-])[C@H]([O-])[C@@H]([O-])C(=O)[O-].[K+].[K+].[Sb+3].[Sb+3] | -0.142% | –
16 | Nc1nc(N)nc(Cl)n1 | -0.0615% | –
17 | O=S1(=O)OCC2C(CO1)C1(Cl)C(Cl)=C(Cl)C2(Cl)C1(Cl)Cl (stereo not given) | -0.156% | –
18 | O=[N+]([O-])C(Br)Br | 0.016% | –
19 | ClC(Cl)C(Cl)(Cl)Cl | -0.0469% | –
20 | C=CC(=O)[O][Sn]([CH2]CCC)([CH2]CCC)[CH2]CCC | 0.0122% | –

Row | Structure (SMILES) | fluorescence, % of fluorescent control | Potency
21 | COC(=O)c1cc(Oc2ccc(Cl)cc2Cl)ccc1[N+](=O)[O-] | -0.169% | –
22 | CNC(=O)CSP(=O)(OC)OC | -0.267% | –
23 | CC[C@]1(O)CC[C@H]2[C@@H]3CCC4=CCCC[C@@H]4[C@H]3CC[C@@]21C | -0.079% [at 46 µM] | –
24 | O=[N+]([O-])c1ccc(Cl)c(Cl)c1Cl | -0.251% | –
25 | CNC(=O)/C=C(\C)OP(=O)(OC)OC | -0.029% | –
26 | ClSC(Cl)(Cl)Cl | -0.0538% | –
27 | COP(=S)(OC)Oc1ccc([N+](=O)[O-])c(C)c1 | -0.329% | –
28 | Oc1cccc(Cl)c1Cl | 0.0116% | –
29 | CO/N=C(/C1=NOCCO1)c1ccccc1Oc1ncnc(Oc2ccccc2Cl)c1F | 0.0501% | –
30 | Clc1ccc(C(c2ccc(Cl)cc2)C(Cl)Cl)cc1 | – | inactive
31 | Clc1c(Cl)c(Cl)c(Cl)c(Cl)c1Cl | -0.026% [at 3.72 µM] | –
32 | Cc1c([N+](=O)[O-])cc2c(c1[N+](=O)[O-])C(C)(C)CC2(C)C | 0.0843% | –
33 | CC(=O)[O-].CC(=O)[O-].CC(=O)[O-].[Cr+3] | -0.261% | –
34 | O=P(Cl)(Cl)Cl | -0.0028% [at 95.7 µM] | –
35 | Oc1ccc(Cl)c(Cl)c1 | -0.284% | –
36 | CCN(CC)C(=O)N[C@@H]1C=C2c3cccc4[nH]cc(c34)C[C@@H]2N(C)C1 | 2.33% [at 46 µM] | –
37 | Brc1ccc(Oc2ccc(Br)cc2Br)c(Br)c1 | -0.104% | –
38 | CCN(CC)C(=S)S | – | inactive
39 | CCCCc1ccccc1 | -0.0128% | –
40 | CN(C)c1ccc(N)cc1 | -0.0216% | –
